Here are results for 17 molecules from PubChem BioAssay (NCATS).

The nature of test [1]: Quantitative High-Throughput drug screen in 47 multiple myeloma cell lines against the NCATS MIPE library collection: H1112_PLB cell viability assay (AID 1918967; note: nearly all actives have a fitted effect of over 30% in size; note: potency is the fitted concentration of half-maximal effect). An outline of the steps:
(§1)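 Steps: seed 500 cells per well; pin-transfer MIPE 4.0 library; incubate 48 h at 37C, 5% CO2, humidified; add CellTiter-Glo, 5 min room temperature; read luminescence.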

Test [2] can be described thus: Quantitative High-Throughput drug screen in 47 multiple myeloma cell lines against the NCATS MIPE library collection: Karpas25_ECACC cell viability assay (AID 1918968; note: nearly all actives have a fitted effect of over 35% in size; note: potency is the fitted concentration of half-maximal effect). The procedure, abridged:
as §1

Test [3] is described as follows: Quantitative High-Throughput drug screen in 47 multiple myeloma cell lines against the NCATS MIPE library collection: KMS12BM_JCRB cell viability assay (AID 1918971). Note: nearly all actives have a fitted effect of over 35% in size. Note: potency is the fitted concentration of half-maximal effect. An outline of the steps:
(§2)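 We plated 500 myeloma cells per well, pinned in MIPE 4.0 compounds, and incubated for 48 hours at 37C. ATP was then quantified with CellTiter-Glo, with DMSO and media-only wells defining 100% and 0%.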

Test [4] can be described thus: Quantitative High-Throughput drug screen in 47 multiple myeloma cell lines against the NCATS MIPE library collection: KMS12PE_JCRB cell viability assay (AID 1918972). Note: nearly all actives have a fitted effect of over 30% in size. Note: potency is the fitted concentration of half-maximal effect. The procedure, abridged: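 Myeloma cells (500 per well) were exposed to MIPE 4.0 compounds by pin transfer and incubated 48 hours at 37C, 5% CO2. Viability was read as ATP by CellTiter-Glo luminescence, normalised to DMSO (100%) and media-only (0%) wells.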

Test [5] in a line: Quantitative High-Throughput drug screen in 47 multiple myeloma cell lines against the NCATS MIPE library collection: KMS20_JCRB cell viability assay (AID 1918973). Note: nearly all actives have a fitted effect of over 45% in size. Note: potency is the fitted concentration of half-maximal effect. An outline of the steps:
as §1

A short description of test [6]: Quantitative High-Throughput drug screen in 47 multiple myeloma cell lines against the NCATS MIPE library collection: KMS26_JCRB cell viability assay (AID 1918975). Note: nearly all actives have a fitted effect of over 45% in size. Note: potency is the fitted concentration of half-maximal effect. An outline of the steps:
as §2

The nature of test [7]: Quantitative High-Throughput drug screen in 47 multiple myeloma cell lines against the NCATS MIPE library collection: MMM1_PLB cell viability assay (AID 1918976). Note: nearly all actives have a fitted effect of over 35% in size. Note: potency is the fitted concentration of half-maximal effect. An outline of the steps:
(§3)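 Myeloma cells (500/well) treated with MIPE 4.0 compounds for 48 h at 37 °C, 5% CO2. Viability read as ATP via CellTiter-Glo luminescence after 5 min at RT; DMSO-only wells = 100%, media-only = 0% viability.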

Test [8] in a line: Quantitative High-Throughput drug screen in 47 multiple myeloma cell lines against the NCATS MIPE library collection: NCIH929_DSMZ cell viability assay (AID 1918978). Note: nearly all actives have a fitted effect of over 35% in size. Note: potency is the fitted concentration of half-maximal effect. An outline of the steps: as §3
The nature of test [9]: Quantitative High-Throughput drug screen in 47 multiple myeloma cell lines against the NCATS MIPE library collection: OCIMY1_PLB cell viability assay (AID 1918979). Note: nearly all actives have a fitted effect of over 35% in size. Note: potency is the fitted concentration of half-maximal effect. An outline of the steps:
as §3

The nature of test [10]: Quantitative High-Throughput drug screen in 47 multiple myeloma cell lines against the NCATS MIPE library collection: MM1S_ATCC cell viability assay (AID 1918980). Note: nearly all actives have a fitted effect of over 45% in size. Note: potency is the fitted concentration of half-maximal effect. An outline of the steps:
as §3

A short description of test [11]: Quantitative High-Throughput drug screen in 47 multiple myeloma cell lines against the NCATS MIPE library collection: MM1R_ATCC cell viability assay (AID 1918981). Note: nearly all actives have a fitted effect of over 35% in size. Note: potency is the fitted concentration of half-maximal effect. An outline of the steps:
as §3

A short description of test [12]: Quantitative High-Throughput drug screen in 47 multiple myeloma cell lines against the NCATS MIPE library collection: KMS34_JCRB cell viability assay (AID 1918985). Note: nearly all actives have a fitted effect of over 40% in size. Note: potency is the fitted concentration of half-maximal effect. The procedure, abridged:
as §3

The nature of test [13]: Quantitative High-Throughput drug screen in 47 multiple myeloma cell lines against the NCATS MIPE library collection: OCIMY7_PLB cell viability assay (AID 1918987). Note: nearly all actives have a fitted effect of over 65% in size. Note: potency is the fitted concentration of half-maximal effect. The procedure, abridged:
as §3

Test [14] is described as follows: Quantitative High-Throughput drug screen in 47 multiple myeloma cell lines against the NCATS MIPE library collection: OCIMY5_PLB cell viability assay (AID 1918988). Note: nearly all actives have a fitted effect of over 65% in size. Note: potency is the fitted concentration of half-maximal effect. The procedure, abridged: as §3
Test [15] is described as follows: Quantitative High-Throughput drug screen in 47 multiple myeloma cell lines against the NCATS MIPE library collection: LP1_DSMZ cell viability assay (AID 1918982). Note: nearly all actives have a fitted effect of over 35% in size. Note: potency is the fitted concentration of half-maximal effect. The procedure, abridged: as §3
A short description of test [16]: Quantitative High-Throughput drug screen in 47 multiple myeloma cell lines against the NCATS MIPE library collection: KMS28PE_JCRB cell viability assay (AID 1918983). Note: nearly all actives have a fitted effect of over 35% in size. Note: potency is the fitted concentration of half-maximal effect. The procedure, abridged: as §3
Test [17] is described as follows: Quantitative High-Throughput drug screen in 47 multiple myeloma cell lines against the NCATS MIPE library collection: KMS27_JCRB cell viability assay (AID 1918970). Note: nearly all actives have a fitted effect of over 30% in size. Note: potency is the fitted concentration of half-maximal effect. The procedure, abridged: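 Myeloma cells (500 per well) were exposed to MIPE 4.0 compounds for 48 h at 37 °C, 5% CO2; viability was read as ATP luminescence with CellTiter-Glo, normalized to DMSO-only (100%) and media-only (0%) wells.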

Test [18] is described as follows: Quantitative High-Throughput drug screen in 47 multiple myeloma cell lines against the NCATS MIPE library collection: L363_DSMZ cell viability assay (AID 1918984). Note: nearly all actives have a fitted effect of over 40% in size. Note: potency is the fitted concentration of half-maximal effect. The procedure, abridged:
as §3

Test [19] can be described thus: Quantitative High-Throughput drug screen in 47 multiple myeloma cell lines against the NCATS MIPE library collection: MOLP8_DSMZ cell viability assay (AID 1918977). Note: nearly all actives have a fitted effect of over 45% in size. Note: potency is the fitted concentration of half-maximal effect. An outline of the steps: as §3
The nature of test [20]: Quantitative High-Throughput drug screen in 47 multiple myeloma cell lines against the NCATS MIPE library collection: KMS21BM_JCRB cell viability assay (AID 1918974). The note with it: ATP luminescence, 48 h; viability: at 45.8 µM (top of the series). An outline of the steps:
as §1

Molecules are shown by their SMILES. Records with an inconclusive call do not appear. Calls of active or inactive are those of the source. Calls come from the whole dose curve; as a rule, active = well fitted curve in the direction sought with a large enough effect; inconclusive = small, poorly fitted or top-dose-only effect, or another doubt; inactive = no such curve, though single readings can be large; an effect the other way counts as inactive or inconclusive.

Consider `CC(C)(C)NC(=O)[C@H]1CC[C@H]2[C@@H]3CC[C@H]4NC(=O)C=C[C@]4(C)[C@H]3CC[C@]12C`, for which the Potency in [1] is 1.18 µM (active); in test [2] it was 0.662 µM (active); in test [4] it was 20.9 µM (active); in [5], 3.32 µM (active); in [6], 2.96 µM (active); in test [8], 0.296 µM (active). In addition, the Potency was 0.264 µM (active) in test [10], 1.32 µM (active) in test [11], 0.332 µM (active) in [13] and 0.59 µM (active) in test [14]. Further, the Potency entry in test [3], in test [7], in test [9] and in test [12] was “inactive” each time.

For the molecule `NC(=O)c1ccc2[nH]ccc2c1`, the Potency result in [1], in [2], in test [3], in [4], in [6] and in [8] was “inactive” each time. Further, the Potency entry in [9], in test [15], in test [16] and in test [12] was “inactive” in each case.

Take `CNCC[C@H](Oc1cccc2ccccc12)c1cccs1`: the Potency in test [1] was 2.35 µM (active); in test [2], 2.96 µM (active); in [17] it was 23.5 µM (active); in test [3], 18.7 µM (active); in test [6], 7.43 µM (active); in test [7], 29.6 µM (active). Also, the Potency in test [8] was 1.87 µM (active); in test [9] it was 18.7 µM (active); in test [10], 2.35 µM (active); in test [11], 14.8 µM (active); in test [15], 18.7 µM (active); in test [16], 18.7 µM (active). Moreover, the Potency is 0.59 µM (active) in [13] and 2.35 µM (active) in test [14].

In the case of `S=P(N1CC1)(N1CC1)N1CC1`, the Potency result in test [2], in [4], in [6], in [9], in test [15] and in [14] was “inactive” each time. The Potency in test [17] is 0.469 µM (active); in [10] it was 18.7 µM (active); in test [11] it was 18.7 µM (active); in [12], 0.0012 µM (active); in test [13], 13.2 µM (active).

`Cc1ccnc2c1NC(=O)c1cccnc1N2C1CC1`: the Potency in [17] is 1.87 µM (active); in test [10], 4.69 µM (active). Also, the Potency entry in test [3], in [4], in test [6], in test [9], in test [11] and in test [15] was “inactive” in each case. The Potency entry in [16], in test [18] and in test [14] was “inactive” in each case.

With `CCC(C)(C)c1ccc(CC(C)CN2C[C@@H](C)O[C@@H](C)C2)cc1` (some centres not stated), the Potency result in [4] and in test [8] was “inactive” in each case.

On to `CNC1CCCN(c2c(F)cc3c(=O)c(C(=O)O)cn(C4CC4)c3c2OC)C1` (configuration not stated), for which the Potency in test [2] is 9.35 µM (active); in test [17] it was 0.0209 µM (active); in test [8] it was 1.48 µM (active); in test [10], 11.8 µM (active); in test [13], 1.32 µM (active). The Potency result in test [3], in [5], in test [9], in test [11] and in test [15] was “inactive” each time.

With `COc1cc2ncnc(Nc3cccc(Cl)c3)c2cc1OC`, the Potency in test [2] was 20.9 µM (active); in [17], 29.6 µM (active); in test [3] it was 26.4 µM (active); in test [4], 20.9 µM (active); in test [6], 23.5 µM (active); in test [7], 11.8 µM (active). The Potency is 0.0743 µM (active) in test [10], 20.9 µM (active) in test [11], 26.4 µM (active) in test [16] and 0.264 µM (active) in test [14]. Also, the Potency entry in test [15] is “inactive”.

On to `Nc1nc(N)c2nc(CNc3ccc(C(=O)NC(CCC(=O)O)C(=O)O)cc3)cnc2n1` (configuration not stated), for which the Potency result in test [2], in test [19], in test [8], in test [9] and in [16] was “inactive” throughout. Moreover, the Potency in test [6] was 0.0264 µM (active); in test [10], 0.0132 µM (active); in [15] it was 0.0296 µM (active).

Take `CO[C@@]12[C@H](COC(N)=O)C3=C(C(=O)C(C)=C(N)C3=O)N1C[C@@H]1N[C@@H]12`: the Potency in test [1] was 23.5 µM (active); in test [3] it was 23.5 µM (active); in test [6], 23.5 µM (active); in [7] it was 23.5 µM (active); in [19] it was 23.5 µM (active); in test [8] it was 26.4 µM (active). The Potency in test [10] is 0.264 µM (active); in test [11] it was 11.8 µM (active); in test [16] it was 23.5 µM (active); in test [12], 26.4 µM (active); in [13], 18.7 µM (active); in test [14], 26.4 µM (active).

As for `O=S(=O)(O)CCS`, the Potency result in test [1], in test [5], in [19], in [8], in test [9] and in test [10] was “inactive” throughout. Further, the Potency entry in test [11], in test [15], in test [16], in test [12] and in [13] was “inactive” in each case. The Potency in test [17] was 16.6 µM (active).

With `COCCCOc1cc(C[C@@H](C[C@H](N)[C@@H](O)C[C@H](C(=O)NCC(C)(C)C(N)=O)C(C)C)C(C)C)ccc1OC`, the Potency in test [2] was 1.87 µM (active); in test [10] it was 0.0743 µM (active). In addition, the Potency result in test [4], in test [6], in test [8], in test [11], in test [15] and in test [18] was “inactive” in each case. The Potency entry in [12] and in [14] was “inactive” in each case.

Regarding `CC(=O)[C@H]1CC[C@H]2[C@@H]3CCC4=CC(=O)CC[C@]4(C)[C@H]3CC[C@]12C`, the Potency entry in test [8], in test [16] and in test [12] was “inactive” each time. Moreover, the Potency in test [10] is 3.72 µM (active).

For `O=C(O)c1cccnc1`, the Potency entry in [1], in test [4], in [5], in test [8], in [9] and in test [10] was “inactive” in each case. For the same molecule, the Potency result in test [11], in test [15], in test [16], in [18] and in test [12] was “inactive” in each case. Further, the Potency in test [7] is 1.48 µM (active).

`CCC(=O)O[C@]1(C(=O)CCl)[C@@H](C)C[C@H]2[C@@H]3CCC4=CC(=O)C=C[C@]4(C)[C@@]3(F)[C@@H](O)C[C@@]21C`: the Potency result in test [1], in test [20], in test [6], in [8], in test [9] and in test [11] was “inactive” throughout. In [12], the Potency entry is “inactive”. In addition, the Potency in test [3] is 14.8 µM (active); in test [4], 16.6 µM (active); in [18], 0.0093 µM (active); in test [14], 1.32 µM (active).

In the case of `COc1cc([C@@H]2c3cc4c(cc3[C@H](O)[C@H]3COC(=O)[C@H]23)OCO4)cc(OC)c1OC`, the Potency entry in [2], in [17], in test [4], in test [20], in test [7] and in test [8] was “inactive” each time. Also, the Potency entry in [9], in test [10], in [15], in test [18], in test [12] and in [13] was “inactive” throughout.

With `COc1cccc(N(C)C(=S)Oc2ccc3c(c2)CCCC3)n1`, the Potency result in test [1], in test [3], in test [6], in test [8], in test [9] and in test [11] was “inactive” each time. Also, the Potency entry in test [12] was “inactive”. Moreover, the Potency in [10] was 18.7 µM (active).
